Source: PubChem BioAssay (NCATS)
Results filed as inconclusive are left out. Active and inactive are the calls of the source. The call rests on the fitted dose curve; in most records, active means well fitted inhibition curve with a large enough effect; inconclusive means small, poorly fitted or top-dose-only effect; inactive means flat fitted curve, though single readings scatter.

Each compound was assayed on CRL-7250 (assay: qHTS assay to identify novel small-molecules to repurpose for Merkel cell carcinoma treatment (AID 1296009; further: nearly all actives have a fitted effect of over 60% in size)). Details: MCC and control cell lines, CellTiter-Glo viability, 72 h; series mostly up to 92 µM; activity change, negative = cytotoxicity: at the top concentration.
Procedure, shortened: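 After compound transfer in DMSO, plates were kept 72 hr at 37 degree celsius. Luminescent ATP signal from CellTiter-Glo served as viability measure, normalized against DMSO and no-cell controls.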
With `CCOC(=O)CCNc1cc(N2CCc3ccccc3CC2)nc(-c2cccnc2)n1` the “outcome” value was “inactive”. `C=C1CCC2C(C)(C)CC(=O)CC2(C)C1CCC(C)CCOC(C)=O` (stereo not given) was tested, and the “outcome” value was “inactive”. For `CC(=O)OC/C(=C/C(=O)O)CC[C@@H]1C(C)=CC(=O)[C@@H]2C(C)(C)CCC[C@@]12C`, the “outcome” value was “inactive”. With `COc1cc(Br)c(S(=O)(=O)Nc2ccc(Cl)c(O[C@@H]3CCN(C)C3)c2)cc1OC` the “outcome” value was “inactive”. In the case of `O=C1C(Cl)=C(N2CCOCC2)C(=O)N1c1ccc(Cl)c(Cl)c1`, the “outcome” value is reported as “inactive [at 17.4 µM]”. In the case of `CCc1cc2c(cc1CC)CC(NCC(O)c1ccc(O)c3[nH]c(=O)ccc13)C2` (stereo not given), the “outcome” value is reported as “inactive”. `COC(=O)C1=COC(OC2OC(CO)C(O)C(O)C2O)C2C(COC(=O)/C=C/c3ccc(O)c(O)c3)C(O)C(O)C12` (stereo not given) was tested, and the “outcome” value was “inactive [at 17.4 µM]”. With `CC[C@@H](Nc1c(Nc2cccc(C(=O)N(C)C)c2O)c(=O)c1=O)c1ccc(C)o1` the “outcome” value was “inactive”. `CC1(C)CC[C@]2(C(=O)O)[C@H](O)C[C@]3(C)C(=CCC4[C@@]5(C)CC[C@H](O[C@@H]6O[C@H](CO[C@@H]7OC[C@H](O)[C@H](O)[C@H]7O[C@@H]7OC[C@H](O)[C@H](O)[C@H]7O)[C@@H](O)[C@H](O)[C@H]6O)C(C)(C)C5CC[C@]43C)[C@@H]2C1` (stereo not given in full) was tested, and the outcome was “inactive [at 9.27 µM]”. For `COc1cc([C@@H]2Oc3c(OC)cc(CCCO)cc3[C@@H]2CO[C@@H]2O[C@H](CO)[C@@H](O)[C@H](O)[C@H]2O)ccc1O`, the “outcome” value was “inactive [at 17.4 µM]”. With `O=C(Cn1c2ccccc2c2nc3n(c(=O)c21)CCS3)N1CCCC1` the “outcome” value was “inactive”. With `CC1(C)CC[C@]2(C(=O)O)CC[C@]3(C)C(=CCC4[C@@]5(C)C[C@@H](O)[C@H](O)[C@@](C)(CO)C5[C@H](O)C[C@]43C)[C@@H]2C1` (stereo not given in full) the “outcome” value was “inactive [at 17.4 µM]”. With `Cc1cc(CO)c(O)c(C(=O)CC2CC(=O)NC(=O)C2)c1` the “outcome” value was “inactive”. `CCn1nnnc1NCc1ccc(C(C)C)cc1` was tested, and the “outcome” value was “inactive”. In the case of `C=C1CC2C3(C)C(O)CC(=O)C(C)(C)C3C(OC(C)=O)C(OC(C)=O)C2(C)C2C(=O)OC(C)(C(=O)OC)C(=O)C12C` (stereo not given), the “outcome” value is reported as “inactive [at 17.4 µM]”. With `Cc1nc(C(=O)N2CCC[C@H]2Cc2nnc(-c3ccccc3)o2)c(-c2ccccc2F)s1` the “outcome” value was “inactive”. With `O=C(O)CCc1cccc(O[C@@H]2O[C@H](CO)[C@@H](O)[C@H](O)[C@H]2O)c1O` the “outcome” value was “inactive”. In the case of `CC(=O)OC[C@]12[C@H](OC(C)=O)[C@H](OC(=O)c3ccccc3)[C@@H]3[C@@H](OC(C)=O)[C@]1(OC3(C)C)[C@H](C)C[C@H](OC(C)=O)[C@@H]2OC(=O)c1ccccc1`, the “outcome” value is reported as “inactive [at 17.4 µM]”. In the case of `COc1cc([C@H]2OC[C@]3(OC(C)=O)[C@@H](c4ccc(O[C@@H]5O[C@H](CO)[C@@H](O)[C@H](O)[C@H]5O)c(OC)c4)OC[C@H]23)ccc1O`, the “outcome” value is reported as “inactive [at 17.4 µM]”. With `NC(=O)C(O[C@@H]1O[C@H](CO[C@@H]2O[C@H](CO)[C@@H](O)[C@H](O)[C@H]2O)[C@@H](O)[C@H](O)[C@H]1O)c1ccccc1` (stereo not given in full) the “outcome” value was “inactive [at 17.4 µM]”. For `CCCN1CCC=C(c2cc(-c3ccc(C)cc3)no2)C1`, the “outcome” value was “inactive”. For `Cc1nc2ccc(CN(C)c3ccc(C(=O)NC(CCC(=O)O)C(=O)O)s3)cc2c(=O)[nH]1` (stereo not given), the “outcome” value was “inactive”. In the case of `CC(C)S(=O)(=O)N[C@H]1CCOC[C@@H]1c1ccc(-c2ccc(C#N)s2)cc1`, the “outcome” value is reported as “inactive”. In the case of `COC(=O)C(CC1(O)c2ccccc2N2C(=O)C(CC(C)C)NC21)n1cnc2ccccc2c1=O` (stereo not given), the “outcome” value is reported as “inactive [at 17.4 µM]”. For `CN(C)C(=O)C(O)C(Cc1ccccc1)NC(=O)c1cc2cc(Cl)ccc2[nH]1` (stereo not given), the “outcome” value was “inactive”. With `COc1ccc(/C=C/C(N)=O)cc1OC` the “outcome” value was “inactive”. `CN(C)CCn1cc(S(=O)(=O)c2cccc(F)c2)c2cccnc21` was tested, and the “outcome” value was “inactive”. With `C=C1C(O)CCC2(C)CC3(OC)OC(=O)C(C)=C3CC12` (stereo not given) the “outcome” value was “inactive”. In the case of `CC(C)(O)C1CCC(C)(C2CCC3(C)C4CCC5C(C)(C(=O)OC6OC(CO)C(O)C(O)C6O)C(O)CC(O)C56CC46CCC23C)O1` (stereo not given), the “outcome” value is reported as “inactive [at 17.4 µM]”. `CC(=O)NC(CCC(=O)O)C(=O)NCCc1ccc(O)cc1` (stereo not given) was tested, and the “outcome” value was “inactive”. With `CC(C)CC(=O)OC[C@H]1O[C@@](COC(=O)CC(C)C)(O[C@H]2O[C@H](CO)[C@@H](O)[C@H](O)[C@H]2OC(=O)CC(C)C)[C@@H](OC(=O)CC(C)C)[C@@H]1O` the “outcome” value was “inactive [at 17.4 µM]”. In the case of `CCCSc1nc(NC2CC2c2ccc(F)c(F)c2)c2nnn(C3CC(OCCO)C(O)C3O)c2n1` (stereo not given), the “outcome” value is reported as “inactive”. `CN1CCN(C2=Nc3ccccc3Nc3ccc(OS(=O)(=O)C(F)(F)F)cc32)CC1` was tested, and the “outcome” value was “inactive”. In the case of `C[C@H]1/C=C/C=C/C=C/C=C/C=C/[C@@H](O)[C@H](C(=O)O)[C@H](O)C[C@H](O)CCC[C@H](O)C[C@H](O)C[C@H](O)[C@@H](C)C(=O)O[C@@H]1C`, the “outcome” value is reported as “inactive [at 17.4 µM]”. With `COc1cccc(-c2ccc([C@@H](Oc3cc(-c4ccc(C[C@H](N)C(=O)O)cc4)nc(N)n3)C(F)(F)F)cc2)c1` the “outcome” value was “inactive”. `OC1COC(OCC2OC(OCCc3ccccc3)C(O)C(O)C2O)C(O)C1O` (stereo not given) was tested, and the “outcome” value was “inactive [at 17.4 µM]”. `C/C=C/C=C/C(O)=C1/C(=O)[C@]2(C)C(=O)[C@@](C)(O)[C@H]1[C@H]([C@@]1(C)OC(=O)C(C)=C1O)[C@H]2C(=O)CC/C=C/C` was tested, and the “outcome” value was “inactive [at 17.4 µM]”. For `C[C@@H]1CC[C@H]2C(C)(C)[C@H](O)[C@H](O)C[C@]2(C)[C@@]12Cc1c(O)cc3c(c1O2)CNC3=O`, the “outcome” value was “inactive”. In the case of `C=CC1(C)C=C2C(O)CC3C(C)(C(=O)O)CCCC3(C)C2CC1` (stereo not given), the “outcome” value is reported as “inactive”. With `CC(=O)OC1CC(C)C2(CCC3(CC(=O)OC3O)O2)C2(C)CCCC(C)(C)C12` (stereo not given) the “outcome” value was “inactive [at 17.4 µM]”.
